# Reference: article PMC7862700, “An all-to-all approach to the identification of sequence-specific readers for epigenetic DNA modifications on cytosine”
# How the values were obtained:
# Test in all cases: DAPPL (digital affinity profiling via proximity ligation, sequencing); 10 mM Tris-HCl pH 7.5, 50 mM NaCl, 1 mM DTT, 4% glycerol, room temperature, 30 min; GST-TFs on glutathione beads, 16-mer random dsDNA library, 0.1% formaldehyde crosslink after washing; high values mean tight binding
# FLI1 = biological target: T1, FLI1 (Homo sapiens, UniProt Q01543 1-452); details: protein: recombinant; tags: N-terminal GST; dsDNA, one strand shown
# T1 sequence: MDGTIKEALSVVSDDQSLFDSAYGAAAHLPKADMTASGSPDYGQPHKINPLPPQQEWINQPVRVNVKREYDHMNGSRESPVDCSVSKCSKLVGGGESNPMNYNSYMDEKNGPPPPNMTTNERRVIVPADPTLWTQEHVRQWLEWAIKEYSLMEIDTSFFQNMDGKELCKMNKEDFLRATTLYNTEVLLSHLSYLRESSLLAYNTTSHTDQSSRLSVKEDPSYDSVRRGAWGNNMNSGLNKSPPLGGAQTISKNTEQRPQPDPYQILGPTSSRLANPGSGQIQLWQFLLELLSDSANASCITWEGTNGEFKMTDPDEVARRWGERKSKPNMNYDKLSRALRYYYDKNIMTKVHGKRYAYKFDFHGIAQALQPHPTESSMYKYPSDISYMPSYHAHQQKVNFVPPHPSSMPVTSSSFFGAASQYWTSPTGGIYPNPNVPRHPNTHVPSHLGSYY
# Procedure, shortened: (§1)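 Pools of DNA-barcoded human transcription factors, expressed in yeast as GST fusions on glutathione beads and combined with a tag-only sample, were incubated with 200 nmole of a 16-mer random double-stranded DNA library. Incubation took 30 min at room temperature in Tris/NaCl/DTT/glycerol buffer and was followed by washing, 0.1% formaldehyde crosslinking, proximity ligation (BsaI/T4 ligase, 1 h, 37 °C), PCR amplification and sequencing on an Illumina NextSeq500. Binding signal is the ratio of a hexamer's read frequency for a factor to its frequency for the tag-only sample.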
# ELK1 = biological target: T2, ELK1 (Homo sapiens, UniProt P19419 1-428); details: protein: recombinant; tags: N-terminal GST; dsDNA, one strand shown
# T2 sequence: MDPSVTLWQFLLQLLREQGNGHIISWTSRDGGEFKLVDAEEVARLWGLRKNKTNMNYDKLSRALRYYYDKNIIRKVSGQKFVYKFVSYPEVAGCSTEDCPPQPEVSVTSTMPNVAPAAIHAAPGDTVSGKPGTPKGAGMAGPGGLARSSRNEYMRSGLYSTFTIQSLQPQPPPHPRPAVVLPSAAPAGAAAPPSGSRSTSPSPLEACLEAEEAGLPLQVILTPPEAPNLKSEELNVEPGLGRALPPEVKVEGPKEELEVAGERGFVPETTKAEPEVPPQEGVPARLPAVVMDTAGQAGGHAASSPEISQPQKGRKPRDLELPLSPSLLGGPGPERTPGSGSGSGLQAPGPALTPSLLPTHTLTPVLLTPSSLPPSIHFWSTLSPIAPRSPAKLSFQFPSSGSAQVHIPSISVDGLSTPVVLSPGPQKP
# Procedure, shortened: as §1
# GABPA = biological target: T3, GABPA (Homo sapiens, UniProt Q06546 1-454); details: protein: recombinant; tags: N-terminal GST; dsDNA, one strand shown
# T3 sequence: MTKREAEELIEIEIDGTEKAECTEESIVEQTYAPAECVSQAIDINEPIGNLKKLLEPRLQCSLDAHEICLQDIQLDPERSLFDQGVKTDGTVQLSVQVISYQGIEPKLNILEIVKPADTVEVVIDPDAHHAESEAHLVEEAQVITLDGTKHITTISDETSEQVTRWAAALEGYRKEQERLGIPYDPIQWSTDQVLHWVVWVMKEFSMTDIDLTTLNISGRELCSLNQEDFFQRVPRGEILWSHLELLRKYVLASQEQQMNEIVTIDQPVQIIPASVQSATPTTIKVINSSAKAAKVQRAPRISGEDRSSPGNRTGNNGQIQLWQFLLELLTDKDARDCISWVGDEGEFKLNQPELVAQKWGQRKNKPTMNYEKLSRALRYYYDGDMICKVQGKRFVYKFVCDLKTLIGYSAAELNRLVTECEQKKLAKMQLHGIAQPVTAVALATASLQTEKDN
# Procedure, shortened: as §1
# ERG = biological target: T4, ERG (Homo sapiens, UniProt P11308 1-479); details: protein: recombinant; tags: N-terminal GST; dsDNA, one strand shown
# T4 sequence: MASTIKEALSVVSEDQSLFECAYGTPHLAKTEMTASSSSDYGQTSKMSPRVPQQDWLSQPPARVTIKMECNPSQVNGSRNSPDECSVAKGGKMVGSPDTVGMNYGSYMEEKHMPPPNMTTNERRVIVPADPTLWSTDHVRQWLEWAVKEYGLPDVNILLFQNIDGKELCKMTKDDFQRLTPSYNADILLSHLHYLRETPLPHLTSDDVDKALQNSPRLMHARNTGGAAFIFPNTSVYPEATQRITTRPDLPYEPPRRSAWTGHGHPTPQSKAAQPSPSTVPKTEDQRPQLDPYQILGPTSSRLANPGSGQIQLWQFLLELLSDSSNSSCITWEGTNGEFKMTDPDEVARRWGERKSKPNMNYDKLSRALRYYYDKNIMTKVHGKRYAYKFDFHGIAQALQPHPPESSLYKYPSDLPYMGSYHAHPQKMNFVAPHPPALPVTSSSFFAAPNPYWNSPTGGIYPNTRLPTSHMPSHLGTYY
# Procedure, shortened: as §1
# ELF1 = ELF1 (Homo sapiens, UniProt P32519 1-619); details: protein: recombinant; tags: N-terminal GST; dsDNA, one strand shown
# Procedure, shortened: as §1
# EHF = biological target: T5, EHF (Homo sapiens, UniProt Q9NZC4 1-300); details: protein: recombinant; tags: N-terminal GST; dsDNA, one strand shown
# T5 sequence: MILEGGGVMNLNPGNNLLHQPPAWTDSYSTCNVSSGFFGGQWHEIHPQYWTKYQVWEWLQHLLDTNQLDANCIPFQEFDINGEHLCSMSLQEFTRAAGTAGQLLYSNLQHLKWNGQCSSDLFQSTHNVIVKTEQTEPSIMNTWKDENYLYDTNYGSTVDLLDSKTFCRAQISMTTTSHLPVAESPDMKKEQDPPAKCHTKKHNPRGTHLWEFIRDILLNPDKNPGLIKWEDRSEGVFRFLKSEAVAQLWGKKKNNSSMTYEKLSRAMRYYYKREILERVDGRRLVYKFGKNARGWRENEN
# Procedure, shortened: as §1
# SPI1 = SPI1 (Homo sapiens, UniProt P17947 1-270); details: protein: recombinant; tags: N-terminal GST; dsDNA, one strand shown
# Procedure, shortened: as §1
# SPIB = SPIB (Homo sapiens, UniProt Q01892 1-262); details: protein: recombinant; tags: N-terminal GST; dsDNA, one strand shown
# Procedure, shortened: as §1
# ELK3 = biological target: T6, ELK3 (Homo sapiens, UniProt P41970 1-407); details: protein: recombinant; tags: N-terminal GST; dsDNA, one strand shown
# T6 sequence: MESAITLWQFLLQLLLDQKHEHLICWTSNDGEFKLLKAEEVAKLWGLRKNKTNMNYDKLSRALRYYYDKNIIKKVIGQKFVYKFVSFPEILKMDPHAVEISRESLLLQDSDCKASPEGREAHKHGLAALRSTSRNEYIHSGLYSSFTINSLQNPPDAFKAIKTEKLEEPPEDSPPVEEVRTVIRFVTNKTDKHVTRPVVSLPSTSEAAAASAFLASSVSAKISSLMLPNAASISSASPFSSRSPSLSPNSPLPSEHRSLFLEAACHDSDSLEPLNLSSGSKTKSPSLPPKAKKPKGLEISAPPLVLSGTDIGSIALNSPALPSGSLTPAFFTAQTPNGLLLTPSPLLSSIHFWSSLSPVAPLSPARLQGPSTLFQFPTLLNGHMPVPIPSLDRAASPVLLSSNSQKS
# Procedure, shortened: as §1
# FEV = biological target: T7, FEV (Homo sapiens, UniProt Q99581 1-238); details: protein: recombinant; tags: N-terminal GST; dsDNA, one strand shown
# T7 sequence: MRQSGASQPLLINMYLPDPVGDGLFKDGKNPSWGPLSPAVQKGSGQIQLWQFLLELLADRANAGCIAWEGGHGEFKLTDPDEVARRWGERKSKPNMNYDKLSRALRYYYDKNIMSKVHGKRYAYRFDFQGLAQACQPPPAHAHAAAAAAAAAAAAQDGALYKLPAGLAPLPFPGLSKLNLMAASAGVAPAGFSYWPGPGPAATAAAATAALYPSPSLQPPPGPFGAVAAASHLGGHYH
# Procedure, shortened: as §1
# ETV5 = ETV5 (Homo sapiens, UniProt P41161 1-510); details: protein: recombinant; tags: N-terminal GST; dsDNA, one strand shown
# Procedure, shortened: as §1
# HSF1 = HSF1 (Homo sapiens, UniProt Q00613 1-529); details: protein: recombinant; tags: N-terminal GST; chain copies: 3; dsDNA, one strand shown
# Procedure, shortened: as §1
# SPIC = biological target: T8, SPIC (Homo sapiens, UniProt Q8N5J4 1-248); details: protein: recombinant; tags: N-terminal GST; dsDNA, one strand shown
# T8 sequence: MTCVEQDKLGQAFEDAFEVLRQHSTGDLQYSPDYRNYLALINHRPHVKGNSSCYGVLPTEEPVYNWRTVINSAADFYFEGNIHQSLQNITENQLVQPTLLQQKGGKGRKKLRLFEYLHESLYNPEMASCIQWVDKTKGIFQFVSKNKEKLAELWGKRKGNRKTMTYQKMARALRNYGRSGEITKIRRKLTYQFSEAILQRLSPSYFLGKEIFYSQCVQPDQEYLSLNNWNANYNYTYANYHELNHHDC
# Procedure, shortened: as §1
# ELF4 = ELF4 (Homo sapiens, UniProt Q99607 1-663); details: protein: recombinant; tags: N-terminal GST; dsDNA, one strand shown
# Procedure, shortened: as §1
# ELK4 = biological target: T9, ELK4 (Homo sapiens, UniProt P28324-2 1-405); details: protein: recombinant; tags: N-terminal GST; dsDNA, one strand shown
# T9 sequence: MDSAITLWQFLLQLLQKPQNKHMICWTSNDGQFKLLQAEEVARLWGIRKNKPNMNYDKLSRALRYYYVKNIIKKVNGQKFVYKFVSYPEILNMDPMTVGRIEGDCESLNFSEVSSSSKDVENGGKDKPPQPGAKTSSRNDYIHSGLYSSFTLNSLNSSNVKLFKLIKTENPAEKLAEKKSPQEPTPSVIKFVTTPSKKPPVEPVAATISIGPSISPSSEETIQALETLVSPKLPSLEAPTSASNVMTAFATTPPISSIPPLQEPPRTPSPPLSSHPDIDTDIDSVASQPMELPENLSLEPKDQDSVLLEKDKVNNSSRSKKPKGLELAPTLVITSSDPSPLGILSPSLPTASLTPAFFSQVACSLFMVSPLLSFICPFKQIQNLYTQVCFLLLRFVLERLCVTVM
# Procedure, shortened: as §1
# ETV2 = biological target: T10, ETV2 (Homo sapiens, UniProt O00321 1-342); details: protein: recombinant; tags: N-terminal GST; dsDNA, one strand shown
# T10 sequence: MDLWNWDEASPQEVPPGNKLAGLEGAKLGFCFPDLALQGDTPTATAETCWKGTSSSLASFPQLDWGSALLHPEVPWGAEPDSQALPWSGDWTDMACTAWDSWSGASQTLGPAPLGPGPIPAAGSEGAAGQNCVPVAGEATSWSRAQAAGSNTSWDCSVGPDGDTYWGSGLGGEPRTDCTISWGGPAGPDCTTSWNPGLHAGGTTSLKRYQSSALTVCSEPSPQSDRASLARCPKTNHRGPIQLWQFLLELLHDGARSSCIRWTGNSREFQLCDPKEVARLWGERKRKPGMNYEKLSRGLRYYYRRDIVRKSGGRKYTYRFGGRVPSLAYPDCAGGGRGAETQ
# Procedure, shortened: as §1
# ELF3 = biological target: T11, ELF3 (Homo sapiens, UniProt P78545 1-371); details: protein: recombinant; tags: N-terminal GST; dsDNA, one strand shown
# T11 sequence: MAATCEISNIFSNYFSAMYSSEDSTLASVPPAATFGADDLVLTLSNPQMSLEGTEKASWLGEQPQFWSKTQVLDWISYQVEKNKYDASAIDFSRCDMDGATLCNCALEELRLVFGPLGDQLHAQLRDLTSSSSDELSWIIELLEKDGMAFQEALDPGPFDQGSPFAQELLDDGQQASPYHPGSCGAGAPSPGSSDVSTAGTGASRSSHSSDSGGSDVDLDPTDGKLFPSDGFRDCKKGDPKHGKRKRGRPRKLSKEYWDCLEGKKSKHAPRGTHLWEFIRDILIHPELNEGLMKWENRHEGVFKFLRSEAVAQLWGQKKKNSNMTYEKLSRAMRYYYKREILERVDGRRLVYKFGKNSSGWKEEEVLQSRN
# Procedure, shortened: as §1
# CRX = CRX (Homo sapiens, UniProt O43186 1-299); details: protein: recombinant; tags: N-terminal GST; dsDNA, one strand shown
# Procedure, shortened: as §1
# ETV1 = ETV1 (Homo sapiens, UniProt P50549 1-477); details: protein: recombinant; tags: N-terminal GST; dsDNA, one strand shown
# Procedure, shortened: as §1
# ETV1, sequence (P50549 whole entry): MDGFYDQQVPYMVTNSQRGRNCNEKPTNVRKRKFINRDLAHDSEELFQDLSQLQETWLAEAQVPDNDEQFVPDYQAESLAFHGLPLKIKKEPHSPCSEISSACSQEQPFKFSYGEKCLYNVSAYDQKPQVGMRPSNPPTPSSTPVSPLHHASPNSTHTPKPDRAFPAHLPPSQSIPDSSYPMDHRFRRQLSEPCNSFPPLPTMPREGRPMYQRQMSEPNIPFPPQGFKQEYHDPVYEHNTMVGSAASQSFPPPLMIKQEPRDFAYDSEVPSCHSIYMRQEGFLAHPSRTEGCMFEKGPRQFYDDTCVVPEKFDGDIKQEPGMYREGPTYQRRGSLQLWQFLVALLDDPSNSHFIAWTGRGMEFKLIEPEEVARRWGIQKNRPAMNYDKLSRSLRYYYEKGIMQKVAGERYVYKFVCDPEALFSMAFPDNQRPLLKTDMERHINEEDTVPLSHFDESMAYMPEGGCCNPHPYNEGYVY
# HSF1, sequence (Q00613 whole entry): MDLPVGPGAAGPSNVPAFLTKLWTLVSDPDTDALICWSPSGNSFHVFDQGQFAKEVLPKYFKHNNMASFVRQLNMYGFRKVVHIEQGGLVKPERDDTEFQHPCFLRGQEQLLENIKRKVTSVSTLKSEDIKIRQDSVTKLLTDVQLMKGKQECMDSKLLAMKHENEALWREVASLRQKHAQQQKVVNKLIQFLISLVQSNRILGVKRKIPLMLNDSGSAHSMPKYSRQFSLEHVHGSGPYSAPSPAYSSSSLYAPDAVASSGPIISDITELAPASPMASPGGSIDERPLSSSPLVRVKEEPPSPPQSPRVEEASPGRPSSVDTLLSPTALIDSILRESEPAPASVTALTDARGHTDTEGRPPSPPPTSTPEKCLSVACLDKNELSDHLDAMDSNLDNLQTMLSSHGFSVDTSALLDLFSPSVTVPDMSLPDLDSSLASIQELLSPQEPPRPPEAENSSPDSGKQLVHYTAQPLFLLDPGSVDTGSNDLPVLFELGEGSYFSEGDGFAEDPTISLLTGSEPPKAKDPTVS
# ETV5, sequence (P41161 whole entry): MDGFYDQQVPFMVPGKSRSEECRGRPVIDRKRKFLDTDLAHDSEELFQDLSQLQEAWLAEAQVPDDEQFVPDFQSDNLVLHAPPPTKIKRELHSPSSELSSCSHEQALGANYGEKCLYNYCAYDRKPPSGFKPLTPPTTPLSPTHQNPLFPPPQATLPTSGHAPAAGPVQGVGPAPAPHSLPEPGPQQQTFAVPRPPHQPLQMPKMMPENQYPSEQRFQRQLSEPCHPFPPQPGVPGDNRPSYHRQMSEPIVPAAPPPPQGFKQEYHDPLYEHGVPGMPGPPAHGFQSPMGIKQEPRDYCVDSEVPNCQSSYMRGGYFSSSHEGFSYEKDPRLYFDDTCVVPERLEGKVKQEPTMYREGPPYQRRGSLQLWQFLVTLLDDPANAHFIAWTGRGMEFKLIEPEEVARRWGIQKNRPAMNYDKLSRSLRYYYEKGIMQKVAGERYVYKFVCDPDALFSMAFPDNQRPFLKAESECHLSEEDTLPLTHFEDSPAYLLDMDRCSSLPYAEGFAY
# SPIB, sequence (Q01892 whole entry): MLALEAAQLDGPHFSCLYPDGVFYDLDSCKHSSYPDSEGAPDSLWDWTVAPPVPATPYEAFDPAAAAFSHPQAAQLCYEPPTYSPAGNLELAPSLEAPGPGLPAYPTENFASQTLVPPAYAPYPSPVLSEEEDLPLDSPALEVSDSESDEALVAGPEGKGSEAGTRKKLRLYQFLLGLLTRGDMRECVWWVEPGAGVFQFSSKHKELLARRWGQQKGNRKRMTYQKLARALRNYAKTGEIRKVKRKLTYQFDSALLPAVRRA
# CRX, sequence (O43186 whole entry): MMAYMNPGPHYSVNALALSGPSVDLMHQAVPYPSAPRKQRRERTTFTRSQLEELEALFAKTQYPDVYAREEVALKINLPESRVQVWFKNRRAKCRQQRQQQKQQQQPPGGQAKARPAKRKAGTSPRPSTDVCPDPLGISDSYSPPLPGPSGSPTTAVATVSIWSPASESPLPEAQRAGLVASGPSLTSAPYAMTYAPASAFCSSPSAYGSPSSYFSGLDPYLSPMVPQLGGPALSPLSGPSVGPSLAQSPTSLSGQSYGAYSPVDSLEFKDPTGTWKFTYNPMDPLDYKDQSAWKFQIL
# ELF1, sequence (P32519 whole entry): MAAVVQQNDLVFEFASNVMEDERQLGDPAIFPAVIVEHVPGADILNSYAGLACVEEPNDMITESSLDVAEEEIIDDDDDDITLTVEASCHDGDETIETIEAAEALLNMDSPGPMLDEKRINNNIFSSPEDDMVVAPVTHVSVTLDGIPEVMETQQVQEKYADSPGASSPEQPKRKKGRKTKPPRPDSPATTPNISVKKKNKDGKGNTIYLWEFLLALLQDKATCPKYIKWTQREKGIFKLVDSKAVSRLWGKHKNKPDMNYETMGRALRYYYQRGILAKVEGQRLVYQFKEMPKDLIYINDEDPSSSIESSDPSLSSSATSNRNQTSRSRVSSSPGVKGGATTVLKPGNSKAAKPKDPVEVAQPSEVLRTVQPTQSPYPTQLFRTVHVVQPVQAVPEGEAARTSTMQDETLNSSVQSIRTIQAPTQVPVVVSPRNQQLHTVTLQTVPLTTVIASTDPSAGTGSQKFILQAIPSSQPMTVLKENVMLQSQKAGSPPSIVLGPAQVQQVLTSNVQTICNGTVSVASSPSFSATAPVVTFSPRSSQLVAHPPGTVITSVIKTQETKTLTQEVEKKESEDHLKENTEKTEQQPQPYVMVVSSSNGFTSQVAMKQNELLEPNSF
# ELF4, sequence (Q99607 whole entry): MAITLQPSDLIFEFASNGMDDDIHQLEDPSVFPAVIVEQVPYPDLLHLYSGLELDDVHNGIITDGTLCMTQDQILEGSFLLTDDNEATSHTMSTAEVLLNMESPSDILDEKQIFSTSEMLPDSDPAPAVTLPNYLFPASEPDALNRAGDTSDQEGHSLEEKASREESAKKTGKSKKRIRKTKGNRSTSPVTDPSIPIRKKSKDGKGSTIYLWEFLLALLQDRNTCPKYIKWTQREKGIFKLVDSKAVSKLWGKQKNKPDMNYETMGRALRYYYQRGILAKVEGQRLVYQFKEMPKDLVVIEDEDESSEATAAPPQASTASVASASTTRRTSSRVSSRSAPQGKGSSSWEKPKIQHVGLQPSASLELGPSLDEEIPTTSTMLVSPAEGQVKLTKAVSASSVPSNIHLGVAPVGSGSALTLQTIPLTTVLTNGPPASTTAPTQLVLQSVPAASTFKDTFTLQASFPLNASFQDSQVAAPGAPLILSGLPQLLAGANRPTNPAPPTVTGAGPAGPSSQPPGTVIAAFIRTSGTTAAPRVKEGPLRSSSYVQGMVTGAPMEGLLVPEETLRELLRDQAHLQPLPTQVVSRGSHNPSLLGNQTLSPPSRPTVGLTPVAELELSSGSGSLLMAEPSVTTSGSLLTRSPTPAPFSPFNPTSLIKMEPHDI
sequence,measurement,setting,value
CTCGAG,binding signal,FLI1,"1.23 fold enrichment (6-mer frequency, TF over GST control)"
same,binding signal,ELK1,"1.34 fold enrichment (6-mer frequency, TF over GST control)"
same,binding signal,GABPA,"1.35 fold enrichment (6-mer frequency, TF over GST control)"
same,binding signal,ERG,"1.31 fold enrichment (6-mer frequency, TF over GST control)"
same,binding signal,ELF1,"1.28 fold enrichment (6-mer frequency, TF over GST control)"
same,binding signal,EHF,"1.21 fold enrichment (6-mer frequency, TF over GST control)"
same,binding signal,SPI1,"1.35 fold enrichment (6-mer frequency, TF over GST control)"
same,binding signal,SPIB,"1.31 fold enrichment (6-mer frequency, TF over GST control)"
same,binding signal,ELK3,"1.18 fold enrichment (6-mer frequency, TF over GST control)"
same,binding signal,FEV,"1.2 fold enrichment (6-mer frequency, TF over GST control)"
same,binding signal,ETV5,"1.26 fold enrichment (6-mer frequency, TF over GST control)"
same,binding signal,HSF1,"2 fold enrichment (6-mer frequency, TF over GST control)"
same,binding signal,SPIC,"1.44 fold enrichment (6-mer frequency, TF over GST control)"
same,binding signal,ELF4,"1.34 fold enrichment (6-mer frequency, TF over GST control)"
same,binding signal,ELK4,"1.31 fold enrichment (6-mer frequency, TF over GST control)"
same,binding signal,ETV2,"1.64 fold enrichment (6-mer frequency, TF over GST control)"
same,binding signal,ELF3,"1.3 fold enrichment (6-mer frequency, TF over GST control)"
same,binding signal,CRX,"1.26 fold enrichment (6-mer frequency, TF over GST control)"
same,binding signal,ETV1,"1.2 fold enrichment (6-mer frequency, TF over GST control)"
